Data on 98 molecules can be found in ChEMBL document CHEMBL3988442, “University of Dundee, Small-Polar-MMV Screening Library” (2021).

The campaign covered roughly 53,000 compounds. About 900 (1.7%) showed an effect of 50% or more. The list comes from a sample in which strong results are over-represented; it also holds similar structures and randomly drawn compounds.

The test system of the experiment is Mycobacterium tuberculosis. As to the kind of experiment: Cornell - Phenotypic assay to identify agents that inhibit growth of Mycobacterium tuberculosis. The experiment is classed as functional. Set-up: scale not given: direction of the effect not stated beside the values. The settings on record: 10 mM as filed; unlikely as a test dose.
In the case of `CCNC(=O)CS(=O)(=O)NC1CCC(C)CC1` (stereo not drawn), the “Percent Effect” value was determined as -36.82%.
Turning to `O=C(O)c1ccnc2c(Br)cccc12`, the “Percent Effect” value is given as 13.48%.
With `CC(C)c1nc(N2CCC(N3CCCCCC3)CC2)c2cnn(C)c2n1`, the “Percent Effect” value worked out at 30.23%.
On to `Cc1cncc(C2CCN(Cc3cnc(C)nc3)CC2)n1`, for which the “Percent Effect” value is reported as 56.88%.
As to `NC(=O)CN1CCCCC1c1nc(N)ncc1-c1cccc(F)c1` (stereo not drawn), the “Percent Effect” value worked out at -18.13%.
`C1CC(CN2C[C@H]3CC[C@@H]2CN(Cc2nnc(C4CC4)o2)C3)C1`: the “Percent Effect” value is 14.78%.
`Cc1nc(C)c(C(C)NCc2c(C)nn(CC(C)C)c2N(C)C)s1` (stereo not drawn): the “Percent Effect” value is listed as 102.6%.
As to `COc1ccc(C(C)NCCc2ccc(NC(C)=O)cc2)cc1F` (stereo not drawn), the “Percent Effect” value is -10.02%.
Turning to `CC(C)NC(=O)[C@@H](NC(=O)N1CCN(c2ccc(Cl)cc2)CC1)C(C)C`, the “Percent Effect” value amounted to 70.57%.
Take `Cc1nc(CCNC(=O)NC(C)c2ccc3c(c2)OCCO3)cs1` (stereo not drawn): the “Percent Effect” value is reported as -7.5%.
Regarding `Br.O=C(CN(C1=NCCCC1)c1ccccc1)c1ccc(OC(F)F)cc1`, the “Percent Effect” value is on record as 62.24%.
With `COc1ccc(OCc2cc(C(=O)N3CCOCC3)n[nH]2)c(Cl)c1`, the “Percent Effect” value came to 19.45%.
Take `Cc1nc(NC2CCCC2)cc(C2CCN2C(=O)c2ccccn2)n1` (stereo not drawn): the “Percent Effect” value is listed as -60.39%.
For `CCc1nnc(CN(C)C(=O)C2CC(=O)N(C3CC3)C2)o1` (stereo not drawn), the “Percent Effect” value was found to be 20.13%.
In the case of `COCCN1CCC(c2cncc(N(C)C)n2)CC1` it was -17.24%; in that of `Cc1cccnc1NCCNC(=O)c1cnc(-c2cccs2)nc1O`, 19.3%.
In the case of `COc1ccc(C2(NCc3c(C)nc4c(C)cccn34)CCCC2)cc1.O=C(O)CC(O)(CC(=O)O)C(=O)O`, the “Percent Effect” value was found to be 60.04%.
For the molecule `Cc1ccc(C)n1-c1ccc(C(=O)NCCNc2ncccn2)cc1`, the “Percent Effect” value is 76.43%.
Take `CN1CC2(CCCN(Cc3cccc(CCN)c3)C2)OC1=O` (stereo not drawn): the “Percent Effect” value is recorded as 4.729%.
For `NC(=O)C1CCCN1Cc1cccc(NC(=O)c2ccc(Cl)cc2F)c1` (stereo not drawn), the “Percent Effect” value worked out at -4.35%.
In the case of `COCCNC(=O)C(C)n1nc(-c2ccc(C)o2)cc(N)c1=O` (stereo not drawn), the “Percent Effect” value was -59.92%.
`CNC(=O)NCC1CCC2(CCN(C(=O)c3ccccc3)CC2)CO1` (stereo not drawn): the “Percent Effect” value amounted to 2.943%.
Turning to `COC(=O)c1sccc1S(=O)(=O)N1CCC(Oc2cccnn2)CC1`, the “Percent Effect” value is 10.5%.
As to `CCC(=O)N1CCCCC[C@@H]2[C@@H]1[C@H](c1cccc(F)c1)CN2C`, the “Percent Effect” value is reported as -24.01%.
Regarding `NC1(c2nc(-c3cccs3)cc(=O)[nH]2)CCCC1`, the “Percent Effect” value is listed as -47.24%.
For the molecule `O=C(O)C(F)(F)F.O=C(O)C(F)(F)F.c1cc(CN2CCc3ncc(CN4CCOCC4)n3CC2)cs1`, the “Percent Effect” value was found to be -22.34%.
Regarding `CC(C)CCc1noc(C[S+]([O-])CC(=O)NCc2ccccc2)n1` (stereo not drawn), the “Percent Effect” value is -9.037%.
For `CNC(=O)N1CCc2nc(C(=O)NCc3cccc(OC)c3)sc2CC1`, the “Percent Effect” value is reported as -3.356%.
With `Cc1cccc(CN2CCC3(CCN(Cc4ccccn4)C3)C2=O)c1.O=C(O)C(F)(F)F.O=C(O)C(F)(F)F` (stereo not drawn), the “Percent Effect” value worked out at 1.967%.
Turning to `Cc1cccc2c1cnn2CCC(=O)NCc1csc(C2CC2)n1`, the “Percent Effect” value stood at 28.59%.
In the case of `Cn1ccc(-c2cc(C(=O)N3CCC(C(N)=O)CC3)c3ccccn23)n1` it was 11.2%; in that of `Cc1cc2nc(O)c(O)nc2cc1S(=O)(=O)NC1CC1`, 1.29%.
Consider `COCc1nnc(C(=O)N2CCC(N3CCCCC3)CC2)o1`, for which the “Percent Effect” value is given as -29.51%.
As for `COC(=O)[C@H](C)NC(=O)CSCc1nc2sc(C(C)C)cc2c(=O)[nH]1`, the “Percent Effect” value is reported as 57.77%.
For `Cc1ncncc1C(=O)N1CCCC(Cc2nccs2)C1` (stereo not drawn), the “Percent Effect” value turned out to be -16.51%.
The same measure for `O=C(COc1ccc(-c2ccccc2)nc1)NCC1CC1`: 18.89%; for `CCc1ccc2c(C3CN(C(C)=O)C3)ncn2c1`: 27.54%; for `COc1ccc(Oc2ccc(C(F)(F)F)cn2)cc1CN1CCCC1`: 50.99%.
Take `COCCNc1cc(-c2ccccc2C(N)=O)c2cc[nH]c2n1`: the “Percent Effect” value came out at 26.26%.
Regarding `N#Cc1c(Cl)nsc1NCc1ccc(N2CCSCC2)cc1`, the “Percent Effect” value amounted to 23.04%.
Turning to `CCOc1ncccc1CNC(=O)NCCNC(=O)c1ccco1`, the “Percent Effect” value is 0.1336%.
In the case of `CCCn1cc(-c2ccnc(NC3CCc4ccccc43)n2)c(C)n1` (stereo not drawn) it was 36.22%; in that of `Cc1cc(NC(=O)CN2CCN(c3nccs3)C(C)C2)on1` (stereo not drawn), 22.95%; in that of `Br.Cc1ccccc1OC1CCN(CC(=O)Nc2cnn(C)c2C)CC1`, 6.171%.
As for `O=c1[nH]c(CCN2CCCC(Cn3cncn3)C2)nc2ccccc12` (stereo not drawn), the “Percent Effect” value was 33.45%.
`CN1CCOC(CNCc2cnc(C(C)(C)C)s2)C1` (stereo not drawn): the “Percent Effect” value was 18.35%.
As for `Cc1ccc(CN2CCc3onc(C(=O)NCCN(C)C)c3C2)o1.O=C(O)C(F)(F)F.O=C(O)C(F)(F)F`, the “Percent Effect” value was determined as 6.093%.
In the case of `Cc1nc(-c2cc(C(=O)NC(C)(C(=O)O)C(C)C)co2)cs1` (stereo not drawn) it was 45.67%.
On to `c1cc(CN2CCC(Cc3noc(C4CC4)n3)CC2)c2c(c1)OCO2`, for which the “Percent Effect” value turned out to be 11.43%.
As for `Cc1noc(C)c1C(C)NC(=O)N1CCN(c2cccs2)CC1` (stereo not drawn), the “Percent Effect” value stood at 32.97%.
With `NCCc1n[nH]c(=O)n1-c1cccc(Cl)c1Cl`, the “Percent Effect” value came out at -33.73%.
As for `Cc1cc(CC(=O)NC2CCCN(Cc3ccccc3)C2=O)n[nH]1` (stereo not drawn), the “Percent Effect” value turned out to be -5.186%.
For the molecule `O=C(O)c1cc(-c2ccn(CC3CC3)n2)n2ccccc12`, the “Percent Effect” value was 99.83%.
On to `Cc1ccc(S(=O)(=O)Nc2ccc(-n3cccc3C(=O)O)c(C)c2)cc1`, for which the “Percent Effect” value was 24.84%.
Regarding `CCc1ccc2c(C3CN(S(C)(=O)=O)C3)ncn2c1`, the “Percent Effect” value is on record as 13.01%.
`Cc1ccc(CN2CCC3(CC2)C(=O)Nc2ccccc23)s1.O=C(O)C(F)(F)F`: the “Percent Effect” value was found to be 18.05%.
For the molecule `Cc1cccnc1CN1CCN(c2noc(-c3ccccc3)n2)CC1`, the “Percent Effect” value was 16.84%.
As for `FC(F)(F)c1ccc(-c2cc(NC3CCNCC3)nc3[nH]ccc23)nc1`, the “Percent Effect” value is recorded as 3.154%.
On to `c1ccc(-c2nnc(CN3C[C@@H]4CC[C@H](C3)N(CC3CCC3)C4)o2)cc1`, for which the “Percent Effect” value was 34.96%.
With `CCC(O)Cn1nc(-c2ccc(C(=O)O)cc2)cc1-c1ccc(F)cc1` (stereo not drawn), the “Percent Effect” value worked out at 43.49%.
On to `COc1cccc2ccc(N3CCC(O)(C(=O)O)CC3)nc12`, for which the “Percent Effect” value is reported as -24.68%.
Turning to `CN(C)c1ccc(C2CCN(c3cnccn3)CC2)nc1`, the “Percent Effect” value stood at 63.52%.
With `Cc1noc(C(C)C)c1C(=O)NS(=O)(=O)c1ccc(Cl)cc1`, the “Percent Effect” value is reported as 78.7%.
For the molecule `CCC1CNCc2cc3c(C)ccc(C)c3nc2O1` (stereo not drawn), the “Percent Effect” value is reported as 61.63%.
In the case of `COCc1nc(CNc2cccc(-c3ncon3)c2)cs1` it was -0.7134%.
`O=C(Nc1ccc(OCc2cccc(F)c2)c(F)c1)C1COCCO1` (stereo not drawn): the “Percent Effect” value turned out to be 18.87%.
The same measure for `Cc1noc(-c2c[nH]nc2C2CCCN2C(=O)c2ccccc2)c1C` (stereo not drawn): -2.6%.
In the case of `Cc1nc(-c2ccncc2)ncc1C(C)NC(=O)Cn1ccccc1=O` (stereo not drawn) it was -23.83%; in that of `Fc1cc(Cl)cnc1N1CCCC(c2nccn2Cc2ccccn2)C1` (stereo not drawn), 15.7%; in that of `CN(C(=O)Cn1nnnc1C(C)(C)C)c1ccccc1`, -5.466%.
With `COC(=O)CNC(=O)CCCn1cnc2ccccc2c1=O`, the “Percent Effect” value came out at 3.303%.
`O=C(NCCN1CCNC1=O)c1cc(-c2ccc(O)cc2)n[nH]1`: the “Percent Effect” value came to 15.58%.
In the case of `c1cnc(N2CCCC(c3csc(Nc4cnccn4)n3)C2)nc1` (stereo not drawn), the “Percent Effect” value was 29.09%.
As for `O=C(O)C(F)(F)F.O=C(c1cocn1)N1C[C@H]2CCC[C@@]2(COc2ccccn2)C1`, the “Percent Effect” value was 78.33%.
In the case of `Cc1cc(CN2CCN(C(C)c3nc(C(C)C)no3)CC2)no1` (stereo not drawn) it was -1.591%; in that of `Cc1ccccc1CS(=O)(=O)c1nnc(C(C)NC(=O)OC(C)(C)C)o1` (stereo not drawn), 104.2%.
`CCC(=O)Nc1ccc(F)c(S(=O)(=O)NC(C)(C)C)c1`: the “Percent Effect” value was -2.357%.
Turning to `CCOc1ccnc(N2CCN(C(=O)c3cccnc3)CC2)n1`, the “Percent Effect” value is reported as -18.66%.
As for `COc1ccc(-c2cc(C(=O)N3N=C(C)CC3(O)C(F)(F)F)[nH]n2)cc1` (stereo not drawn), the “Percent Effect” value is listed as -4.762%.
`CCn1nc(NC(=O)Cn2ccc(C(C)=O)n2)c2ccccc21`: the “Percent Effect” value was found to be 6.087%.
Regarding `O=S(=O)(Nc1cnc(N2CCOCC2)nc1)c1ccc(C(F)(F)F)cc1`, the “Percent Effect” value is given as 57.68%.
Consider `Cc1cccnc1NC(=O)CC1(Cn2cnnn2)CCCCC1`, for which the “Percent Effect” value is reported as 1.711%.
Turning to `CC(=O)N1CCCC(c2nc(N(C)C)ncc2-c2ccccc2)C1` (stereo not drawn), the “Percent Effect” value was determined as 12.04%.
In the case of `COCCNc1nc(-n2nc(C)cc2C)nc2sc3c(c12)CCCC3` it was -12.48%.
Take `CCc1c(C)nc(-n2nc(-c3cccs3)cc2N)[nH]c1=O`: the “Percent Effect” value was 106.9%.
Turning to `CCCNC(=O)NC(C)c1ccccn1` (stereo not drawn), the “Percent Effect” value came out at 55.13%.
As to `O=C(O)c1c(Cl)ncn1-c1cccc2ccccc12`, the “Percent Effect” value is recorded as 19.97%.
Consider `N#CCc1ccc(NC(=O)CNc2ccc(Br)cc2F)cc1`, for which the “Percent Effect” value is given as 10.15%.
The same measure for `CCSCCNc1cc(C)nc2c(C)c(C)nn12`: 75.01%; for `COc1cccc(CN(C)C(=O)CCC(=O)c2ccccc2)c1OC`: 8.094%.
In the case of `Br.CCOc1ccc(N(CC(=O)c2ccccc2)C2=NCCCCC2)cc1`, the “Percent Effect” value was 104.2%.
With `CC[C@@H]1N(CC2CC2)CCC[C@]12CCC(=O)N2CCOC.O=C(O)C(F)(F)F`, the “Percent Effect” value is reported as 52.28%.
For `CCn1cncc1CN1CCc2nc3sccc3c(=O)n2CC1`, the “Percent Effect” value was determined as 47.13%.
As to `Cc1nc(C)n(CC2CCCN(CCC(=O)Nc3cc(C)on3)C2)n1` (stereo not drawn), the “Percent Effect” value is listed as -4.464%.
For `CCc1ccc(S(=O)(=O)Nc2cc(OC)c(OC)cc2C(=O)O)s1`, the “Percent Effect” value turned out to be 16.65%.
The same measure for `COc1ccccc1NC(=O)Cn1c(=O)nc(N)c2cc(C)sc21`: -16.18%.
As for `Cc1cc(-c2cnc(NC3CCCC3)nc2-c2ccco2)on1`, the “Percent Effect” value is 78.21%.
For `Cc1ccc2c(n1)N(Cc1cccnc1)CCN(C(=O)C1CC=CC1)C2`, the “Percent Effect” value is 30.61%.
